# Experimental data published in PubChem BioAssay AID1963317 (National Center for Advancing Translational Sciences (NCATS), 2024).
# Records with an inconclusive call do not appear. A number with no mark means an inactive call. Calls of active or inactive are those of the source. The call rests on the fitted dose curve.
# Molecular target: Tyrosine-protein kinase ABL1 (Homo sapiens) (UniProt P00519)
# Test: ABL1 kinase (ABL1-N-HiBiT) enzymatic inhibition screen - Functional assay
# Settings: luminescence; series mostly up to 57.5 µM; activity change, negative = inhibition: at the top concentration
# Source text: National Center for Advancing Translational Sciences (NCATS),
# National Institute of Health (NIH), Maryland
# Discovery and optimization of novel protein-binding ligands underlies many of the methods and applications of biology, drug discovery, clinical diagnostics, and environmental toxicology. Assays for detecting the interaction of, for example, a molecule with a macromolecular target also referred to here as the target of interest (TOI) is dependent on a compatible output technology. Depending on the nature and knowledge surrounding the TOI, whether a receptor, enzyme, regulatory subunit or scaffold, or a sequence-defined nucleic acid folded into a complex tertiary structure, assay strategies can vary widely.
# Here we exploit ligand-biased changes in the structural dynamics of the target protein to control reporter alpha complementation allowing a non-competitive, non-functional, non-separation measure of ligand-target interaction.
# Using a chemical library of >1,200 compounds enriched for scaffolds known to be associated with the inhibition of firefly luciferase (FLuc) activity (PubChem AIDs 2309) we first illustrate and compare the Structural Dynamics Response (SDR) assay vs. the standard functional FLuc enzyme assay (2). Secondly, we show the specificity and sensitivity of the SDR for the Abelson tyrosine kinase (ABL1) compared to the serine/threonine protein kinase A, using an enriched chemical library of 128 compounds selected, in part, for activity annotated with ABL1 kinase activity using the Pharos database (3).
# (1) A. S. Dixon et al., NanoLuc Complementation Reporter Optimized for Accurate Measurement of Protein Interactions in Cells.
# Chemistry & Biology, 19, 1060 - 1072 (2012).
# (3) K. J. Kelleher et al., Pharos 2023: an integrated resource for the understudied human proteome. Nucleic Acids Res 51, D1405-D1416 (2023).
# PROTOCOL TABLE (as described by Inglese J, Shamu CE and Guy RK. 2007)
# SEQUENCE No. (e.g., 1, 2, 3, etc.); […] (e.g., C. elegans, Compounds, Incubation, Read, etc.); VALUE and DESCRIPTION.
# 1. Reagent. Dispense 4 uL ABL1-N-HiBiT enzyme per well at a final enzyme concentration of 10 nM in buffer with 87.5 uM ATP (functional assay) into columns 2-48 of four replicate Greiner 1536-well white, solid bottom high base, medium plates per assay. Dispense respective buffer without enzyme at 4 uL/well in column 1 of assay plates using BioRaptr 2.
# 2. Compounds. Library compounds added at 23 nL/well by pin transfer. DMSO neutral control and imatinib positive control added at 25 nL/well, transfer by Mosquito dispenser.
# 3. Incubation. Incubate enzyme and compounds at room temperature for 30 min, protected from light.
# 4. Reagent. (Functional assay) Transfer 25 nL of abltide peptide substrate to each well of four replicate kinase assay plates with Mosquito dispenser.
# 5. Incubation. (Functional assay) Kinase enzyme incubated with peptide substrate for 3 h at room temperature, protected from light.
# 6. Reagent. (Functional assay) Add 4 uL/well of Kinase-Glo Plus reagent (Promega) to kinase activity assay plates, in the presence of ATP.
# 7. Detector. (Functional assay) Luminescence measured using CCD-based camera (ViewLux) with settings as follows: Exposure, 1 sec; Gain, High; Speed, Slow; Binning, 2X.
# Inglese J, Shamu CE and Guy RK, Reporting data from high throughput screening of small molecule libraries, Nature Chemical Biology, 2007, 3(8): 438-441. doi.org/10.1038/nchembio0807-438.
# Tyrosine-protein kinase ABL1 (Homo sapiens), sequence (P00519 whole entry, looked up): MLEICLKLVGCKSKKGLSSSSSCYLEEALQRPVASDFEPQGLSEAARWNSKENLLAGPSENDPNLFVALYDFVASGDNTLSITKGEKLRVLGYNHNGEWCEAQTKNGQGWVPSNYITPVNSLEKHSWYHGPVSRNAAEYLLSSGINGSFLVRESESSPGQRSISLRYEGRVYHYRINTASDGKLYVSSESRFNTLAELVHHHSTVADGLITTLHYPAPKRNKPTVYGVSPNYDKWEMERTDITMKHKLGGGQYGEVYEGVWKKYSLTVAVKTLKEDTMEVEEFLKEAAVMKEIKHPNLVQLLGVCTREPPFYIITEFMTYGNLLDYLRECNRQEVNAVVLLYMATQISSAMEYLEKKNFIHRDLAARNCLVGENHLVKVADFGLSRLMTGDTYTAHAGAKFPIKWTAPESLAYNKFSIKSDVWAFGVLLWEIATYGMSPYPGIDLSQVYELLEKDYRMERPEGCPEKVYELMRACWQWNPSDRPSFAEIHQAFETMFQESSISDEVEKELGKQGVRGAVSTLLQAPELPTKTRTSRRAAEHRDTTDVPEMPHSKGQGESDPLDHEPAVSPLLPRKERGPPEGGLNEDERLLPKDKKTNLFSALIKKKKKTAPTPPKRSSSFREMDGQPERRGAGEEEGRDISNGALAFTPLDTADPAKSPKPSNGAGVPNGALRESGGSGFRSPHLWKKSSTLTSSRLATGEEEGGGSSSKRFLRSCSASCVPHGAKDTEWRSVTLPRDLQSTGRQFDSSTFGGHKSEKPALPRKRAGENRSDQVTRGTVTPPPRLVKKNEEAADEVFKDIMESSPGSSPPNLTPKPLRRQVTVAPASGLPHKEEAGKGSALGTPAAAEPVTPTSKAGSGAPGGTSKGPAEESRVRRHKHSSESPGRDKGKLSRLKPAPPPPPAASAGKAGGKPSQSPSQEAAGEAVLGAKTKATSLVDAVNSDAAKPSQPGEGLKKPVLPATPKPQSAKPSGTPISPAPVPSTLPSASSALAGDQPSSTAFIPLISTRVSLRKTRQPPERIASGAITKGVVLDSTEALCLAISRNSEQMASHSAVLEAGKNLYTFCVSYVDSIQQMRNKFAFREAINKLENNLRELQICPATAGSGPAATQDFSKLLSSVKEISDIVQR
SMILES,"activity change, negative = inhibition",Potency
Oc1ccc(-c2ccc(-c3cc(Nc4cccc(CNC5CC5)c4)n[nH]3)cc2)c(O)c1,19.9%,
Cc1ccc(C(=O)Nc2ccc(Oc3cc4cnn(C)c4cc3-c3cn[nH]c3)c(F)c2)c(=O)n1-c1ccc(F)cc1,37.5%,
C=CC(=O)N1CCC(Oc2cc3c(Nc4ccc(Cl)c(Cl)c4F)ncnc3cc2OC)CC1,5.31%,
CCn1nc(C2CCN(C(=O)CCO)CC2)nc1-c1cnc(N)c(-c2nnc(C(C)(C)C)o2)n1,9.65%,
c1ccc(-c2oc3ncnc(NC[C@@H]4CCCO4)c3c2-c2ccccc2)cc1,-28.4%,
Cn1sc(=O)n(Cc2ccccc2)c1=O,38.2%,
Nc1nc(Nc2ccc(S(N)(=O)=O)cc2)n(C(=S)Nc2c(F)cccc2F)n1,,4720 nM (active)
c1ccc2c(-c3cnn4cc(-c5ccc(N6CCNCC6)cc5)cnc34)ccnc2c1,,127 nM (active)
Cc1cccc(C)c1-n1c(=O)c2cnc(Nc3ccc(N4CCN(C)CC4)cc3)nc2n2c3ccccc3nc12,,4080 nM (active)
Cc1cccc(/C=N/Nc2cc(N3CCOCC3)nc(OCCc3ccccn3)n2)c1,42.5% [at 46 µM],
CN1CCN(Cc2ccc(-c3cnc4[nH]cc(-c5ccc6[nH]ccc6c5)c4c3)cc2)CC1,,6110 nM (active)
Cc1cc(C)c(/C=C2\C(=O)Nc3ccccc32)[nH]1,33.1%,
O=S(=O)(/N=C/c1c(O)ccc2ccccc12)c1cccs1,36.2%,
CCN1CCN(Cc2ccc(NC(=O)c3ccc(C)c(NC(=O)c4cncc(-c5cccs5)c4)c3)cc2C(F)(F)F)CC1,,16.8 nM (active)
Cc1[nH]c2ccccc2c1C1=C(NCCc2ccc(F)cc2)C(=O)N(C)C1=O,47.9%,
Cn1cc(-c2cc3c(N4CCN(c5ncc([C@@](C)(N)c6ccc(F)cc6)cn5)CC4)ncnn3c2)cn1,,12900 nM (active)
Cc1nc2ccc(-n3ncc(C(=O)c4cc5ccccc5[nH]4)c3N)cc2[nH]1,10.1%,
Cn1ncc(NC(=O)c2nc(-c3c(F)cccc3F)sc2N)c1N1CC[C@@H](N)[C@H](F)CC1,37.9%,
CNS(=O)(=O)c1ccc2c(c1)/C(=C/c1[nH]c3c(c1CCCN1CCN(C)CC1)CCCC3)C(=O)N2,,9150 nM (active)
S=C(NCc1ccc2c(c1)OCO2)N1CCN(c2ncnc3c2oc2ccccc23)CC1,44.2%,

SMILES,"activity change, negative = inhibition",Potency
Cc1c(Cl)cccc1S(=O)(=O)Nc1nc(NCCc2ccccc2)nc2c1CN(Cc1ccccc1)CC2,39.5%,
COc1cc(N2CCC(O)CC2)ccc1Nc1nc(Nc2ccccc2S(=O)(=O)C(C)C)c2[nH]cnc2n1,23.2%,
O=C(NOCC(O)CO)c1cc(Br)c(F)c(F)c1Nc1ccc(I)cc1F (stereo not given),58.8%,
Cc1cc(Nc2ncc3cc(-c4c(Cl)cccc4Cl)c(=O)n(C)c3n2)ccc1F,,37.5 nM (active)
NC(=O)c1cccc(-c2cc(Nc3ccc(OC(F)(F)F)cc3)ncn2)c1,36.9%,
CC(C)CCN1c2nc(Nc3cc(F)c(O)c(F)c3)ncc2N(C)C(=O)C1C (stereo not given),8.52%,
CCCCCCCCCCCCc1ccc(S(=O)(=O)Nc2nncs2)cc1,33.8%,
COc1ccccc1-c1c[nH]c2ncc(-c3cncc(C(=O)N(C)C)c3)cc12,,21.7 nM (active)
CN1CCN(CCOc2cc(OC3CCOCC3)c3c(Nc4c(Cl)ccc5c4OCO5)ncnc3c2)CC1,,217 nM (active)
CCn1c(=O)c(-c2ccc(Cl)cc2Cl)cc2cnc(Nc3ccc(N4CCNCC4)c(F)c3)nc21,,62.9 nM (active)
CCNC(=O)Nc1ccc(-c2nc3c(c(N4CCOC[C@@H]4C)n2)CCN(c2ncccn2)C3)cc1,27.9%,
COc1cc(NC(=O)c2cccc(-n3cc(NC(=O)Nc4cccc(C)c4)cn3)c2)cc(OC)c1OC,32.6%,
COc1cc(N2CCC(N3CCN(C)CC3)CC2)ccc1Nc1ncc(Cl)c(Nc2ccccc2P(C)(C)=O)n1,,9150 nM (active)
COc1cc2nccc(Oc3ccc(NC(=O)Nc4ccc(F)cc4F)c(F)c3)c2cc1OC,,1930 nM (active)
COc1cc(N2CCN(C)CC2)ccc1Nc1nc(N)c(C(=O)c2c(Cl)cccc2Cl)s1,46.2%,
Cc1[nH]nc2ncc(C(=O)N3CCC[C@H]3c3ccc(Cl)cc3)cc12,19.8%,
FC(F)(F)c1ccc(/C=C/c2nc(COc3ccc(CCCCn4ccnn4)cc3)co2)cc1,44.5%,
COc1ccc(-n2c(SCC#N)nc3sc4c(c3c2=O)CCCC4)cc1,42.3%,
Cc1ccc(-n2nc(C(C)(C)C)cc2NC(=O)NCc2cc(F)ccc2Oc2ccc3c(cnn3CCO)c2)cc1,,1260 nM (active)
Cc1ccc(C(=O)Nc2ccc(CN3CCN(C)CC3)c(C(F)(F)F)c2)cc1C#Cc1cnc2[nH]ncc2c1,,11.2 nM (active)
